Test results published in PubChem BioAssay.

These molecules were tested against Fibroblast growth factor 10 (Homo sapiens) (UniProt O15520) (assay: compounds binding fibroblast growth factor 10 – biochemical, small-molecule microarray, 635 nm fluorescence, primary screen (AID 1102)). Conditions: FGF10 binding, fluorescence 635 nm, higher = more signal.
Sequence of Fibroblast growth factor 10 (Homo sapiens) (O15520 whole entry, looked up): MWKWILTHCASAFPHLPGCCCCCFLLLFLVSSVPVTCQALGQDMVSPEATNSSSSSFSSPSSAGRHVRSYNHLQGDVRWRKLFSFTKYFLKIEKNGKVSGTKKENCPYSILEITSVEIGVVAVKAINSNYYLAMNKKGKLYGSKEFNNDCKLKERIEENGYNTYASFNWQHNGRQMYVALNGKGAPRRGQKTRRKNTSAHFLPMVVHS
Molecule `CO[C@H]1COC(=O)CC=C[C@@H](C)COC(=O)[C@H]2CCCN2C(=O)CC=C[C@H]1C` has a composite z-score of 0.756.
Work on `CC(C)=CCCC(C)=CCON=C1[C@H]2CCn3c(=O)n(-c4ccccc4)c(=O)n3[C@H]2[C@H](O)[C@@H]2O[C@H]12` yielded a composite z-score of 0.726.
`COc1ccc(O[C@H]2C=C[C@@H](c3ccccc3)O[C@@H]2COC(=O)NCc2cccc3ccccc23)cc1` gave a composite z-score of 0.0748.
`C#CCCCON=C1[C@H]2CCn3c(=O)n(Cc4cc5c(cc4Cl)OCO5)c(=O)n3[C@H]2[C@H](O)[C@@H]2O[C@H]12` showed a composite z-score of 0.914.
For `COC(=O)[C@@H]1CC[C@H](C)[C@@H](c2ccc(C)cc2)N1C(=O)c1ccc(C=NOC[C@@H](O)[C@H]2O[C@@H]3OC(C)(C)O[C@@H]3[C@H]2O)cc1`, the composite z-score was 0.696.
`CCOC(=O)[C@H](CC(C)C)NC(=O)CCC1CC(OC(=O)NCc2ccc3c(c2)OCO3)CC2(CCCC(COC(=O)NCCc3ccc(Cl)cc3)O2)O1` (stereo partly specified) showed a composite z-score of 0.525.
Work on `CCOC(=O)[C@H](Cc1ccccc1)NC(=O)CCC1CC(OC(=O)NCCc2ccc(F)cc2)CC2(CCCC(COC(=O)NCCOc3ccccc3)O2)O1` (stereo partly specified) yielded a composite z-score of 0.979.
`CC(C)=NOC(C)CN1CCCc2nc(C)c(C)cc21` (stereo unspecified) showed a composite z-score of 0.809.
`CCOC(=O)[C@H](Cc1ccccc1)NC(=O)CCC1CC(OC(=O)NCc2ccc3c(c2)OCO3)CC2(CCCC(COC(=O)NCCOC)O2)O1` (stereo partly specified) showed a composite z-score of 1.28.
In the case of `CC(CCC(=O)OC[C@H]1O[C@H](C#Cc2ccccc2)C=C[C@@H]1Oc1ccc(C)cc1)=NO[C@H](C)c1cn([C@@H]2COC[C@H]2O)nn1`, the composite z-score is reported as 0.162.
`CCN1C(C)=C(C(=O)OC)[C@@H](c2ccccc2)N2C(=O)[C@](O)(C(=O)OC)CC(C(C)=O)=C12` was tested, and the composite z-score was 0.302.
With `CCOC(=O)CCN1C(=O)[C@H]2[C@H]3[C@H](O)[C@H](O)CC(=NO[C@@H]4O[C@H](CO)[C@@H](O)[C@H](O)[C@H]4O)[C@H]3CC[C@H]2C1=O` the composite z-score was 0.655.
`CCC1=NOC(CCC2CC(OC(=O)NCc3cccc4c3OCO4)CC3(CCCC(COC(=O)NCCc4ccc(Cl)cc4)O3)O2)C1` (stereo unspecified) gave a composite z-score of 1.41.
`CC(C)=CCCC(C)=CCON=C1C[C@@H](O)[C@@H](O)[C@@H]2[C@@H]3C(=O)N(C4CCCCC4)C(=O)[C@@H]3CC[C@H]12` showed a composite z-score of 0.785.
`COC(=O)[C@@H]1CC[C@H](C)[C@@H](c2ccc(C)cc2)N1C(=O)c1ccc(C=NO[C@@H](C)c2cc(-c3c(C)cc(C)cc3C)no2)cc1` gave a composite z-score of 0.418.
Molecule `CCN1C(=O)[C@H]2[C@H]3[C@H](O)[C@H](O)CC(=NO[C@H](C)c4cn([C@@H]5COC[C@H]5O)nn4)[C@@H]3CC[C@H]2C1=O` has a composite z-score of 0.46.
`CC(C)=NOC[C@@H](O)[C@H]1O[C@@H]2OC(C)(C)O[C@@H]2[C@H]1O` was tested, and the composite z-score was 0.392.
`COc1ccc(COC(=O)NN=C2C[C@@H](O)[C@@H](O)[C@@H]3[C@@H]4C(=O)N(C[C@@H]5CCCO5)C(=O)[C@@H]4CC[C@@H]23)cc1` was tested, and the composite z-score was 1.01.
In the case of `COc1ccc(O[C@H]2C=C[C@@H](c3ccccc3)O[C@@H]2CON=C(C)CCN2CCCc3nc(C)c(C)cc32)cc1`, the composite z-score is reported as 0.735.
Molecule `CCc1cc2c(nc1CC)CCN(CCC(C)=NOCC[C@@H]1C=C[C@H](OC(C)=O)[C@@H](COC(C)=O)O1)C2` has a composite z-score of -0.0488.
`CCOC(=O)[C@H](CC(C)C)NC(=O)CCC1CC(OC(=O)NCCc2ccc(F)cc2)CC2(CCCC(COC(=O)NCCCN3CCCC3=O)O2)O1` (stereo partly specified) gave a composite z-score of 0.93.
With `COc1ccc(COC(=O)NN=C2C[C@@H](O)[C@@H](O)[C@@H]3[C@@H]4C(=O)N(Cc5ccc6c(c5)OCO6)C(=O)[C@@H]4CC[C@H]23)cc1` the composite z-score was -0.67.
With `CC(CCN1CCCCc2nc(C)c(C)cc21)=NOC[C@@H](O)[C@H]1O[C@@H]2OC(C)(C)O[C@@H]2[C@H]1O` the composite z-score was 0.313.
Work on `O=C1[C@H]2CCn3c(=O)n(-c4ccccc4)c(=O)n3[C@H]2[C@H](O)[C@@H]2O[C@H]12` yielded a composite z-score of 0.837.
In the case of `CC(C)=NO[C@H](C)c1cn([C@@H]2COC[C@H]2O)nn1`, the composite z-score is reported as 0.728.
`CC(CCN1CCc2nc(-c3ccccc3)c(-c3ccccc3)cc2C1)=NO[C@@H](C)c1cc(-c2c(C)cc(C)cc2C)no1` showed a composite z-score of -0.567.
For `CC(C)CN1CCc2nc(-c3ccccc3)c3c(c2C1)CO[C@@H](C)C3`, the composite z-score was 0.929.
Work on `CCOC(=O)CCN1C(=O)[C@H]2[C@H]3[C@H](O)[C@H](O)CC(=NOCC=C(C)CCC=C(C)C)[C@@H]3CC[C@H]2C1=O` yielded a composite z-score of 1.15.
`CON=C[C@@H](OC)[C@H](C)C=CCC(=O)OC` was tested, and the composite z-score was -0.135.
For `CCOC(=O)CCN1C(=O)[C@H]2[C@H]3[C@H](O)[C@H](O)CC(=NO[C@@H]4O[C@H](CO)[C@@H](O)[C@H](O)[C@H]4O)[C@@H]3CC[C@H]2C1=O`, the composite z-score was 1.04.
`CC(CCN1CCCc2nc(C)c(C)cc21)=NO[C@H](C)c1cn([C@@H]2COC[C@H]2O)nn1` gave a composite z-score of 0.667.
`CC(C)(C)N1C(=O)[C@H]2[C@H]3[C@H](O)[C@H](O)CC(=NOC[C@@H](O)COCc4ccco4)[C@H]3CC[C@H]2C1=O` gave a composite z-score of 0.207.
With `CCOC(=O)CCN1C(=O)[C@H]2[C@@H]3C(=CC[C@H]2C1=O)C(=O)[C@H]1O[C@H]1[C@H]3O` the composite z-score was -0.632.
`COc1ccc(COC(=O)NN=C2C[C@@H](O)[C@@H](O)[C@@H]3[C@@H]4C(=O)N(C[C@@H]5CCCO5)C(=O)[C@@H]4CC[C@H]23)cc1` was tested, and the composite z-score was -0.494.
Molecule `CCN1C(=O)[C@H]2[C@H]3[C@H](O)[C@H](O)CC(=NOCC(C)C)[C@H]3CC[C@H]2C1=O` has a composite z-score of 0.531.
With `CC(C)=CCCC(C)=CCON=C1C[C@@H](O)[C@@H](O)[C@@H]2[C@@H]3C(=O)N(Cc4ccc5c(c4)OCO5)C(=O)[C@@H]3CC[C@H]12` the composite z-score was 0.797.
